Experimental data: PubChem BioAssay

Assay: small-molecule binders of probe aInhba, primary screen, biochemical, small-molecule microarray, 635/667 nm fluorescence (AID 1148);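 further: score merges 667nm spot fluorescence with signal-to-noise for antibody binding to printed compounds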
Settings: higher = more signal

Compound | composite z-score
COCCOC(=O)N1C(=O)[C@@]2(c3ccccc31)[C@H](c1ccc(OCCO)cc1)N1[C@H](c3ccccc3)[C@H](c3ccccc3)OC(=O)[C@H]1[C@@H]2C(=O)N1CCCCCCC1 | 2.11
CCCCCN1CC=CC23O[C@@H]4/C=C\CCC(C)OC(=O)C4[C@H]2C(=O)N(CCCCCCO)[C@@H]3C1=O (stereo not given in full) | -0.153
COCCOC(=O)N1C(=O)[C@@]2(c3ccccc31)[C@H](c1ccccc1OCCO)N1[C@H](c3ccccc3)[C@H](c3ccccc3)OC(=O)[C@H]1[C@@H]2C(=O)N1CCCCCCC1 | 2.24
C=C[C@@H](OC)[C@H](OC(=O)Nc1ccc(SC)cc1)c1ccc(OCCO)cc1 | -0.071
COC(=O)[C@@]1(Cc2ccc(F)cc2)[C@H]2c3cc(C(=O)N(C)C)n(Cc4c(CO)[nH]cc(C)c4=O)c3C[C@H]2CN1C(=O)c1ccccc1 | 0.0212
Cc1ccccc1C(O)C1C=CC2C(=O)N(c3ccccc3)C(=O)C2N1Nc1ccc([N+](=O)[O-])cc1 (stereo not given) | 0.3
COc1cc(NN2C(C(O)c3cc(OC)c(OC)c(OC)c3)C=CC3C(=O)N(c4ccccc4)C(=O)C32)cc(OC)c1OC (stereo not given) | 0.867
C=CCC(OC(C)=O)[C@@H]1[C@@H](N(Cc2cccc3ccccc23)C(=O)c2cccc3ccccc23)c2cc(OCCCO)ccc2N1C(=O)c1ccc2ccccc2c1 (stereo not given in full) | -0.0288
COC(=O)[C@@]1(Cc2ccccc2)[C@H]2c3cc(C(=O)N4CCCC4)n(CCSCCO)c3C[C@H]2CN1C(=O)c1ccccc1 | 0.545
Cc1cccc([C@H]2C[C@H]3C(I)=C[C@@H]2C(=O)[C@]32CO2)c1 | -0.0762
O=C1C2C=CC(C(O)C=Cc3ccc([N+](=O)[O-])cc3)N(Nc3ccccc3)C2C(=O)N1c1ccccc1 (stereo not given) | 0.117
CC(=O)NCCCC[C@@H]1NC(=O)[C@H]2C[C@@H](C(=O)NCCCCCNC(=O)CS)[C@@H](c3cccc(OCCO)c3)N2C1=O | -0.128
C=C[C@H](C)[C@H](OC(=O)Nc1ccc(OC)cc1)c1ccc(OCCO)cc1 | -0.314
CCOC(=O)C[C@H]1[C@H](OC(=O)c2ccc(C(=O)c3ccccc3)cc2)[C@@H](NC(=O)CC(C)C)c2cc(OCCCO)ccc2N1C(=O)Cc1ccc(OC)cc1 | 0.128
Cc1ccccc1C(O)C1C=CC2C(=O)NC(=O)C2N1Nc1ccc(Cl)cc1Cl (stereo not given) | 0.319
COc1cc2c(cc1O)C(c1ccc(CN3CCCC3)cc1)N(C)CC2 (stereo not given) | -0.237
COc1ccc([Si](C)(C)[C@@H]2[C@@H](CCn3cc([C@H](O)c4ccccc4)nn3)O[C@]3(C(=O)N(Cc4cccc(N5C(=O)c6cccc7cccc5c67)c4)c4ccccc43)[C@H]2C)cc1 | -0.0963
CC(C)(C)OC(=O)CC[C@]1(C(=O)N2CCCCC2)COC(c2ccc(OCCCO)cc2)=N1 | 0.127

Compound | composite z-score
COCCOC(=O)N1C(=O)[C@@]2(c3cc(C#CC4=CCCCC4)ccc31)[C@H](c1ccc(O)cc1)N1[C@H](c3ccccc3)[C@H](c3ccccc3)OC(=O)[C@H]1[C@@H]2C(=O)NC[C@H](O)c1ccccc1 | 0.0227
CN(C)CCCCCCNC(=O)[C@@H]1C[C@@H]2C(=O)N[C@@H](CCCCN)C(=O)N2[C@@H]1c1ccc(O)cc1 | 1.93
Cc1ccc(N2C(=O)c3ccccc3[C@](C)(C(=O)NCc3ccccc3)[C@@H]2c2ccc(CO)cc2)nc1 | 0.0561
C=C[C@@H](C)[C@@H](OC(=O)Nc1ccc(SC)cc1)c1ccc(OCCO)cc1 | -0.151
C=C(/C(=C/C[C@@H](OC(=O)c1ccncc1)c1cccc(OCCO)c1)c1cnc2ccccc2c1)C(C)C | 0.0422
O=c1cccc(-c2ccco2)o1 | 0.0091
O=C1C2C=CC(C(O)c3cc(C(F)(F)F)cc(C(F)(F)F)c3)N(Nc3ccccc3F)C2C(=O)N1c1ccccc1 (stereo not given) | 0.385
O=C(N1CCOCC1)[C@@]1(CCS(=O)(=O)c2ccccc2)N=C(c2ccc(OCCCO)cc2)O[C@H]1c1ccccc1 | 0.3
COCCCNC(=O)[C@@]1(Sc2ccc(C)cc2)CC(=O)N(C(C)C)[C@@H]1c1ccc(CO)cc1I | -0.0762
C=C(C)[C@@H]1CC=C(C(O)C2C=CC3C(=O)N(c4ccccc4)C(=O)C3N2Nc2ccc(C#N)cc2)CC1 (stereo not given in full) | 0.361
C=C(COC)/C(=C/C[C@@H](OC(=O)c1ccncc1)c1ccccc1OCCO)c1cc(C(=O)OC)ccc1OC | -0.0762
CC(C)C[C@@H]1NC(=O)[C@@H]2C[C@H](C(=O)NCCCCCC[N+](C)(C)C)[C@H](c3cccc(OCCO)c3)N2C1=O | -0.128
O=C1C2C=CC(C(O)c3ccco3)N(Nc3ccccc3)C2C(=O)N1c1ccccc1 (stereo not given) | -0.0963
CCOC(=O)C[C@H]1[C@H](OC(=O)c2ccc(-c3ccccc3)cc2)[C@@H](NC(=O)Cc2ccc(OC)cc2)c2cc(OCCCO)ccc2N1C(=O)Cc1ccc(OC)cc1 | -0.128
CCOC(=O)C1=CC[C@@H](c2ccccc2)N(S(=O)(=O)c2ccc(C)cc2)[C@H]1c1cccc(OC)c1 | 0.135
CN1C=C(C(=O)OCCS(C)(=O)=O)C(C(=O)OCCS(C)(=O)=O)=CC(c2ccc(CO)cc2)=CC1c1cccs1 (stereo not given) | 0.0659
COC(=O)C(CC#Cc1ccc2c(c1)[C@]1(C(=O)N2)[C@H](c2ccc(OCCO)cc2)N2[C@H](c3ccccc3)[C@H](c3ccccc3)OC(=O)[C@H]2[C@@H]1C(=O)N1CCN(c2ncccn2)CC1)C(=O)OC | 0.306
